Experiment [1] in a line: Caspase-3/7 induction in HepG2 cells by small molecules, qHTS assay (AID 1346978). Further: nearly all actives have a fitted effect of over 15% in size. Further: potency means the concentration at half of the fitted maximal effect. An outline of the steps:
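Wild-type HepG2 cells, 2,000/well, settled 5 hr at 37 C and 5% CO2, then compound-treated for 17 hr; caspase-3/7 activity read by luminescent Caspase-Glo 3/7 after 30 min at room temperature.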

Experiment [2] in a line: Caspase-3/7 induction in CHO-K1 cells by small molecules, qHTS cell viability counter screen (AID 1346979). Further: nearly all actives have a fitted effect of over 35% in size. Further: potency means the concentration at half of the fitted maximal effect. The essentials:
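Wild-type CHO-K1 cells (1,500/well) treated with compound after 5 h plating; after 16 h at 37C, viability read as CellTiter-Fluor fluorescence following 1 h reagent incubation, in the same wells as the caspase read.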

Experiment [3] is described as follows: Caspase-3/7 induction in CHO-K1 cells by small molecules, qHTS assay (AID 1346980). Further: nearly all actives have a fitted effect of over 15% in size. Further: potency means the concentration at half of the fitted maximal effect. The essentials: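 Wild-type CHO-K1 cells exposed to compounds for 17hr at 37 C, 5% CO2. Caspase-3/7 activity then measured by Caspase-Glo 3/7 luminescence after 30min at room temperature.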
(In general: Quantitative high-throughput screening tests each substance at several concentrations.)

Experiment [4] is described as follows: Caspase-3/7 induction in HepG2 cells by small molecules, qHTS cell viability counter screen (AID 1346981). Further: nearly all actives have a fitted effect of over 30% in size. Further: potency means the concentration at half of the fitted maximal effect. An outline of the steps:
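Fluorescence read-out of live-cell protease activity (CellTiter-Fluor) after 1 hr with reagent. This was measured in the same wells as the caspase-3/7 luminescence, on HepG2 cells exposed to DMSO-dissolved compounds for 16 hr at 37 C.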

For experiment [5], the target named is Nuclear receptor subfamily 1 group I member 2 (Homo sapiens) (UniProt O75469). Briefly: Human pregnane X receptor (PXR) small molecule agonists, qHTS assay (AID 1346982). Further: nearly all actives have a fitted effect of over 35% in size. Further: potency means the concentration at half of the fitted maximal effect. On activation: on the % scale 0 is the no-effect control and ±100 the full control effect. An outline of the steps:
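HepG2 PXR-Luc reporter line, 5% charcoal-stripped FBS; 5 hr pre-incubation, compound (DMSO) 24 hr at 37 C/5% CO2; ONE-Glo 30 min RT; luminescence read-out.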

Experiment [6] addresses Cytochrome P450 2D6 (Homo sapiens) (UniProt P10635). Briefly: Cytochrome P450 Family 2 Subfamily D Member 6 (CYP2D6) small molecule antagonists: luciferase reporter qHTS assay (AID 1671196). Further: nearly all actives have a fitted effect of over 50% in size. Further: potency means the concentration at half of the fitted maximal effect. An outline of the steps: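 Luminogenic proluciferin substrate, CYP2D6 enzyme; 10 min RT preincubation with compound, NADPH regeneration system added, 1 h RT. Stop/detection reagent, 20 min RT, luminescence read (RLU). Signal proportional to CYP activity.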
In general terms: In a reporter assay the amount or activity of a reporter protein is the signal.

Experiment [7] concerns the target Cytochrome P450 2C19 (Homo sapiens) (UniProt P33261). Briefly: Cytochrome P450 Family 2 Subfamily C Member 19 (CYP2C19) small molecule antagonists: luciferase reporter qHTS assay (AID 1671197). Further: nearly all actives have a fitted effect of over 65% in size. Further: potency means the concentration at half of the fitted maximal effect. The essentials: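 Light output is proportional to CYP2C19 activity: proluciferin substrate is converted to luciferin, then detected by a luciferin detection reagent that also stops the 1 h, 37C NADPH-driven reaction. Ketoconazole serves as positive control.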

Experiment [8] concerns the target Cytochrome P450 1A2 (Homo sapiens) (UniProt P05177). The experiment in a line: Cytochrome P450 Family 1 Subfamily A Member 2 (CYP1A2) small molecule antagonists: luciferase reporter qHTS assay (AID 1671199). Further: nearly all actives have a fitted effect of over 50% in size. Further: potency means the concentration at half of the fitted maximal effect. An outline of the steps:
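Luminescence readout (relative luminescence units) after luciferin detection reagent, 20 min RT. Preceded by 1 h room-temperature CYP1A2 reaction with NADPH regeneration solution following 10 min compound preincubation with enzyme and proluciferin substrate. Furafylline positive control.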

The target of experiment [9] is Voltage-gated inwardly rectifying potassium channel KCNH2 (Homo sapiens) (UniProt Q12809). The experiment in a line: Human Ether-a-go-go-Related Gene (hERG) channel small molecule antagonists: fluorescence cell-based qHTS assay (AID 1671200). Further: nearly all actives have a fitted effect of over 50% in size. Further: potency means the concentration at half of the fitted maximal effect. An outline of the steps: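 hERG-U2OS cells plated overnight at 37 C, loaded with FluxOR II dye 1 h at RT in dark; after 10 min, thallium stimulus added. Fluorescence (480/540 nm) read kinetically for 2 min at 1 s intervals.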
(In general: Block of hERG is tested as a sign of cardiac risk.)

In experiment [10] the target is Cytochrome P450 3A4 (Homo sapiens) (UniProt P08684). The experiment in a line: Cytochrome P450 Family 3 Subfamily A Member 4 (CYP3A4) small molecule antagonists: luciferase reporter qHTS assay (AID 1671201). Further: nearly all actives have a fitted effect of over 50% in size. Further: potency means the concentration at half of the fitted maximal effect. An outline of the steps: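 P450-Glo CYP3A4 luminescent assay: compounds preincubated 10 min at room temperature with enzyme and proluciferin substrate, NADPH regeneration added, 1 h room-temperature reaction, stopped with luciferin detection reagent; luminescence read after 20 min. Ketoconazole positive control.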

In experiment [11] the target is Cytochrome P450 2C9 (Homo sapiens) (UniProt P11712). Briefly: Cytochrome P450 Family 2 Subfamily C Member 9 (CYP2C9) small molecule antagonists: luciferase reporter qHTS assay (AID 1671198). Further: nearly all actives have a fitted effect of over 50% in size. Further: potency means the concentration at half of the fitted maximal effect. An outline of the steps:
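P450-Glo proluciferin substrate with CYP2C9 enzyme; 10 min RT preincubation, then NADPH regeneration 1 h at 37C; luciferin detection reagent 20 min RT, luminescence in relative luminescence units.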

The target of experiment [12] is Nuclear receptor subfamily 1 group I member 2 (Rattus norvegicus) (UniProt Q9R1A7). The experiment in a line: Rat pregnane X receptor (rPXR) activation by small molecules, qHTS assay (AID 1346983). Further: on the % scale 0 is the no-effect control and ±100 the full control effect; nearly all actives have a fitted effect of over 20% in size. Particulars: rPXR luciferase reporter cells, One-Glo luminescence, 24 h; max activation: stronger effect = higher value. An outline of the steps:
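Cell-based rPXR activation assay: rPXR cells, 2,000 per well, rested 5hr at 37 C, then exposed to compounds in DMSO for 24 hr at 37 C. Luciferase activity read by One-Glo luminescence after 30 min at room temperature.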

Experiment [13] addresses Nuclear receptor subfamily 1 group I member 2 (Homo sapiens) (UniProt O75469). The experiment in a line: CYP3A4 induction through human pregnane X receptor (PXR) by small molecules, qHTS assay (AID 1346984). Further: on the % scale 0 is the no-effect control and ±100 the full control effect; nearly all actives have a fitted effect of over 40% in size. The essentials: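 HepG2-derived DPX-2 line carrying PXR plus a CYP3A4-promoter luciferase reporter; cells plated 5 hr, compound-exposed 24 hr at 37C. CYP3A4 activity probed with 3uM (final) Luciferin-IPA for 3hr, then luciferase read after One-Glo.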

The target is the same in experiment [14]. The experiment in a line: Human pregnane X receptor (PXR) activation by small molecules, qHTS assay (AID 1346985). Further: on the % scale 0 is the no-effect control and ±100 the full control effect; nearly all actives have a fitted effect of over 40% in size. The essentials:
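DPX-2 cells (HepG2 co-transfected with a PXR response element and a CYP3A4-promoter luciferase construct) were seeded at 2,000 per well, rested 5 hr at 37C, then exposed to DMSO-dissolved compounds for 24 hr. Activation was read as luciferase luminescence.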

Experiment [15] can be described thus: Human pregnane X receptor (PXR) small molecule agonists, qHTS cell viability counter screen (AID 1346977). An outline of the steps: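 PXR-Luc HepG2 cells (2,000/well, 5% charcoal-stripped FBS) preincubated 5 hr, then exposed to compounds 24 hr at 37 C. Viability read in the same wells by CellTiter-Fluor fluorescence, reagent added at 23 hr, 1 hr incubation.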

From PubChem BioAssay (Tox21) come the findings set out here.

A number with no mark means an inactive call. Inconclusive results are not listed. Activity calls are given as the source filed them. The call rests on the fitted dose curve; in most records, active means well fitted curve in the direction sought with a large enough effect in the repeat runs; inconclusive means weak or mixed curves; inactive means no such curve, though single readings can be large; an effect the other way counts as inactive or inconclusive.

Chain of Cytochrome P450 2C9 (Homo sapiens) (P11712 whole entry, looked up): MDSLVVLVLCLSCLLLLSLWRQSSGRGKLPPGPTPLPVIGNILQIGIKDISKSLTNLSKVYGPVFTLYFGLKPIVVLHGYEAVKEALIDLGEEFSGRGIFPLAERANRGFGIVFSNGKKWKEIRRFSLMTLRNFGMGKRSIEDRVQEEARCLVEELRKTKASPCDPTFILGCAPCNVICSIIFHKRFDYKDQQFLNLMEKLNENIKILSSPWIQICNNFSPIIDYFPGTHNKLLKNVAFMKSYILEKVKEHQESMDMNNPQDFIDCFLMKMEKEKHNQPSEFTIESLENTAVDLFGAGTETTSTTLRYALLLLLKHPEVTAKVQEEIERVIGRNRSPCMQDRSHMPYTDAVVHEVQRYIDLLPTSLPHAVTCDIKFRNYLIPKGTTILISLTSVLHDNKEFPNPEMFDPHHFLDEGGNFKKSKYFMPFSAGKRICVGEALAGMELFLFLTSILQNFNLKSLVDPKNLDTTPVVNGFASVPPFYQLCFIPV
Chain of Voltage-gated inwardly rectifying potassium channel KCNH2 (Homo sapiens) (Q12809 whole entry, looked up): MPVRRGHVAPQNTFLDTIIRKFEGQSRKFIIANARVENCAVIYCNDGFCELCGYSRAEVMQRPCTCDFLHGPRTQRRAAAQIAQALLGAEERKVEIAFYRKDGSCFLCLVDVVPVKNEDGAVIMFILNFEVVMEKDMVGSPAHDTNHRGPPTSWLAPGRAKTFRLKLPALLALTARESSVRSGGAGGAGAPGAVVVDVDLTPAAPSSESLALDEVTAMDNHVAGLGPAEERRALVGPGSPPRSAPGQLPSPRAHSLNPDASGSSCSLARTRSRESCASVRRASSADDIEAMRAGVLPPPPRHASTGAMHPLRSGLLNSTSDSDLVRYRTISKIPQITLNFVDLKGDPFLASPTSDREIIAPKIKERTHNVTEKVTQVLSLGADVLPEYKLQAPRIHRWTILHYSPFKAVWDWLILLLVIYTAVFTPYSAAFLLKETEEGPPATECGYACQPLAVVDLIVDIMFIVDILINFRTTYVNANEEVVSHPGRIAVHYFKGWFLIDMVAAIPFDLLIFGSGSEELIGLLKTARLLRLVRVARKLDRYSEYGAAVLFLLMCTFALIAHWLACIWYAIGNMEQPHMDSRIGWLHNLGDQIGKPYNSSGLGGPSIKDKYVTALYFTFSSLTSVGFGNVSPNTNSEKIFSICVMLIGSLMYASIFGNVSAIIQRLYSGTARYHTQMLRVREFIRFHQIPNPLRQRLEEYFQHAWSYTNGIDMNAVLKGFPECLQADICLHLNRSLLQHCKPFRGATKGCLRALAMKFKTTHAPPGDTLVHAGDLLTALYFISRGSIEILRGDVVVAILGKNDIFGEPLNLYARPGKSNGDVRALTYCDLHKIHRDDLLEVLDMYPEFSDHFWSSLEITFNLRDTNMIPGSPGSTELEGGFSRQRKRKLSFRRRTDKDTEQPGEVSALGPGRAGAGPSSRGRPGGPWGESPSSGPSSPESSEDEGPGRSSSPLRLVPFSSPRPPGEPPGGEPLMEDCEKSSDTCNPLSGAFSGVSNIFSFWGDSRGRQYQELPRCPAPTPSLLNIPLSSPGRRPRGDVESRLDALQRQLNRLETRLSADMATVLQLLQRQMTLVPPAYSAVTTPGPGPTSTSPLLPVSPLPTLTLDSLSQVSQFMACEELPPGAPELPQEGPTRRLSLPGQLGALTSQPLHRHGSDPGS
Chain of Nuclear receptor subfamily 1 group I member 2 (Homo sapiens) (O75469 whole entry, looked up): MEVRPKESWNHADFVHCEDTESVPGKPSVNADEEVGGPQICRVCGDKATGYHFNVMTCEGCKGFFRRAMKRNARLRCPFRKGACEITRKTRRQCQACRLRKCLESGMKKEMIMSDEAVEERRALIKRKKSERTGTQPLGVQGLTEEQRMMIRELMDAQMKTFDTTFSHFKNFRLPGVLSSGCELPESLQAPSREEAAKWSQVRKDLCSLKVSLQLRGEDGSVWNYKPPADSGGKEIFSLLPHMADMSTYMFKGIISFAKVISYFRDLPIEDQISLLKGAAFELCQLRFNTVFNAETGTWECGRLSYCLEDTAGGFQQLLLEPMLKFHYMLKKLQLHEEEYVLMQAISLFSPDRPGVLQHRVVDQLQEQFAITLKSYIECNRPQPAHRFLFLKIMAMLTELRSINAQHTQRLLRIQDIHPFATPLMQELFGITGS
Chain of Cytochrome P450 2D6 (Homo sapiens) (P10635 whole entry, looked up): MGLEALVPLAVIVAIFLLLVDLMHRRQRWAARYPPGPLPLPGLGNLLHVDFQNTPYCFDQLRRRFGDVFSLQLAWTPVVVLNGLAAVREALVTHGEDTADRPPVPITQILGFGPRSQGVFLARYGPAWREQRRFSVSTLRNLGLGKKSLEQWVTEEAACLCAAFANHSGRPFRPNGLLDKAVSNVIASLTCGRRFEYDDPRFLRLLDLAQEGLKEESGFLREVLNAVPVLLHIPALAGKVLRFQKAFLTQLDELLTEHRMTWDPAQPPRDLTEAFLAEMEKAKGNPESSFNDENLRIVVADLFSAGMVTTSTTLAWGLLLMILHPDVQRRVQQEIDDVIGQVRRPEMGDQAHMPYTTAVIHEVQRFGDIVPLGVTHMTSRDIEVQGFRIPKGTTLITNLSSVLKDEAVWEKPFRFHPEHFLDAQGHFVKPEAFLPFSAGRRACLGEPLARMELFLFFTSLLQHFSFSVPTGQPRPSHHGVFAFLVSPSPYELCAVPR
Chain of Nuclear receptor subfamily 1 group I member 2 (Rattus norvegicus) (Q9R1A7 whole entry, looked up): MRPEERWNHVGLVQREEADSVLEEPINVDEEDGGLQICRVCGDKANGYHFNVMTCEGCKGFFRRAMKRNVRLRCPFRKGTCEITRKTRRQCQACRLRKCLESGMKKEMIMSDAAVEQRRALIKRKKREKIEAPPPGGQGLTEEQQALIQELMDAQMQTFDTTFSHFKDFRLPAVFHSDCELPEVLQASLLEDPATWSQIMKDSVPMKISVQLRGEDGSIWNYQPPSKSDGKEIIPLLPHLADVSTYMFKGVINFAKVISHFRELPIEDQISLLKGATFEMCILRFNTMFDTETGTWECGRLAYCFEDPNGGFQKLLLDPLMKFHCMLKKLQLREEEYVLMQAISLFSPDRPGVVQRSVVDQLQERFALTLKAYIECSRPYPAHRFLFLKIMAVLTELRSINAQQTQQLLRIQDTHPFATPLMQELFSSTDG
Chain of Cytochrome P450 3A4 (Homo sapiens) (P08684 whole entry, looked up): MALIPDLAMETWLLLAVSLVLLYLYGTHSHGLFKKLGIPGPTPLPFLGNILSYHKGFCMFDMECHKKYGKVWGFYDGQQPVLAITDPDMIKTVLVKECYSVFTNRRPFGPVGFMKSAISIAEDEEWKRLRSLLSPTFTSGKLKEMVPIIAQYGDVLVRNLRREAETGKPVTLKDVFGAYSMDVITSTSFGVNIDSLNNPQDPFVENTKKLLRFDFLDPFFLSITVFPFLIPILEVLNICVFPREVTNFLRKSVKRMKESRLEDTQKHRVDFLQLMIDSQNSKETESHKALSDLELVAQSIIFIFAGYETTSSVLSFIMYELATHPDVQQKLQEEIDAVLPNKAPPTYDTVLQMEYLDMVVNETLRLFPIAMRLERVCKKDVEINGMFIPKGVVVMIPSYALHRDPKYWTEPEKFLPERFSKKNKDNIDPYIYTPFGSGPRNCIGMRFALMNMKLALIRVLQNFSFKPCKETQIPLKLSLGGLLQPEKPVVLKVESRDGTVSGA
Chain of Cytochrome P450 1A2 (Homo sapiens) (P05177 whole entry, looked up): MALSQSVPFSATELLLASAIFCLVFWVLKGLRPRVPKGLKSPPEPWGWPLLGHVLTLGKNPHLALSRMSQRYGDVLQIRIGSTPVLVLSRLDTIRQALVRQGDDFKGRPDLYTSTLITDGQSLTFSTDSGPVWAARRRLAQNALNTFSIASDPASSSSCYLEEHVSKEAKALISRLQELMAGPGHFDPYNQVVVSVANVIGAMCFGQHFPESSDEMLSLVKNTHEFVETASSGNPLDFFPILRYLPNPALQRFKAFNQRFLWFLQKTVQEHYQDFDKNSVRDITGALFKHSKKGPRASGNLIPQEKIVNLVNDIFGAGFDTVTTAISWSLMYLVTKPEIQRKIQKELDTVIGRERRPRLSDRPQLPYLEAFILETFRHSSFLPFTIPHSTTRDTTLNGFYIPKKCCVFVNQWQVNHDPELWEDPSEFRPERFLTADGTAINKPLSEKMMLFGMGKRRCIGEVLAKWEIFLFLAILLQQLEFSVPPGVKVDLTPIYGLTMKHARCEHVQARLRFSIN
Chain of Cytochrome P450 2C19 (Homo sapiens) (P33261 whole entry, looked up): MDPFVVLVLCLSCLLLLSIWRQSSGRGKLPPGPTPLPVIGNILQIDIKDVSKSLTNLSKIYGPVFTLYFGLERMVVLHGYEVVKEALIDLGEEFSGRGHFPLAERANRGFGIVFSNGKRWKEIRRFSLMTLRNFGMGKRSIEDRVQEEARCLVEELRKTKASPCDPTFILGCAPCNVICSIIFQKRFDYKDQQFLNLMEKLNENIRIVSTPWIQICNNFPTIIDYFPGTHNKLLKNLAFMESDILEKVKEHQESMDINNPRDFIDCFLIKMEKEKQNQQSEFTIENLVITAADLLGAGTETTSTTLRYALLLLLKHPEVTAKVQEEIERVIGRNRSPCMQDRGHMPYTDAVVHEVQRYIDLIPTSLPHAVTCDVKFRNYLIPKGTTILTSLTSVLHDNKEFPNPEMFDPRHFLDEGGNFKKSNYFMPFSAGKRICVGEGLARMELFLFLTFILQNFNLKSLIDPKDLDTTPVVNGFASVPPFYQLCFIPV

`Cc1cccc(N(C)C(=S)Oc2ccc3c(c2)CCC3)c1`: the Potency entry in [1], in [2], in [3], in experiment [4], in experiment [6] and in [9] was “inactive” in each case. Besides, in [10], the Potency entry is “inactive”. In addition, the Potency in [5] is 10.6 µM (active); in [7], 1.74 µM (active); in experiment [8], 10.2 µM (active).
For `CC1=C(CC=O)C(C)(C)CCC1`, the Potency entry in experiment [1], in experiment [2], in experiment [3], in experiment [6], in experiment [8] and in experiment [9] was “inactive” each time. Also, the Potency in experiment [5] was 24.3 µM (active); in experiment [10], 31.7 µM (active).
`CC(=O)NC1(c2cccc(F)c2)CCN(CC[C@@]2(c3ccc(Cl)c(Cl)c3)CN(c3ccccc3)C(=O)CO2)CC1`: the Potency in [1] was 48.7 µM (active); in [2] it was 34.5 µM (active); in experiment [3], 48.7 µM (active); in experiment [4], 48.7 µM (active); in experiment [5], 19.4 µM (active); in [6], 28.3 µM (active). Besides, the Potency in experiment [11] was 8.96 µM (active); in experiment [9] it was 13.8 µM (active). The Potency result in experiment [8] and in experiment [10] was “inactive” each time.
With `COc1ccc(OC(=O)N(CC(=O)O)Cc2ccc(OCCc3nc(-c4ccccc4)oc3C)cc2)cc1`, the Potency result in [1], in [2], in [3], in experiment [4], in experiment [5] and in experiment [6] was “inactive” each time. The Potency result in experiment [7] and in experiment [10] was “inactive” throughout. Besides, the Potency was 13.8 µM (active) in experiment [11] and 17.4 µM (active) in experiment [8].
For `Cc1cc2c(OCC(CNC(C)(C)C)OC(=O)c3ccccc3)cccc2[nH]1` (configuration not stated), the Potency entry in experiment [1], in experiment [2], in experiment [3], in experiment [4], in experiment [5] and in experiment [13] was “inactive” each time. For the same compound, the Potency entry in experiment [14] and in experiment [8] was “inactive” each time. Moreover, the max activation in experiment [12] is -3.65%. Moreover, the Potency in experiment [6] is 0.692 µM (active); in experiment [11], 7.76 µM (active).
Turning to `CC(C)(C)C(=O)C(=O)O`, the Potency entry in experiment [1], in experiment [2], in experiment [3], in experiment [4], in [6] and in experiment [11] was “inactive” throughout. Besides, the Potency result in experiment [8], in [9] and in experiment [10] was “inactive” in each case.
Take `Nc1ncnc2c1ncn2[C@H]1CC[C@@H](CO)O1`: the Potency result in experiment [1], in experiment [2], in [3], in experiment [4], in [13] and in [14] was “inactive” each time. Besides, the Potency entry in experiment [6], in [11], in [9] and in [10] was “inactive” each time. In experiment [12], the max activation was 1.66%.
On to `NC1[C@H]2CN(c3nc4c(cc3F)c(=O)c(C(=O)O)cn4-c3ccc(F)cc3F)C[C@@H]12` (some centres not stated), for which the Potency result in experiment [1], in experiment [3], in experiment [6], in experiment [11], in [8] and in [9] was “inactive” throughout. The Potency entry in experiment [10] was “inactive”. Besides, the values for the Potency in experiment [2] and in experiment [5] were 3.76 µM (active) and 26.6 µM (active), respectively.
Consider `OCCN1CCN(CCCN2c3ccccc3Sc3ccc(Cl)cc32)CC1`, for which the Potency in [15] was 29.8 µM (active); in experiment [2] it was 29.8 µM (active); in experiment [5], 10.6 µM (active); in [9], 2.68 µM (active). Moreover, in experiment [12], the max activation is 5.45%. In addition, the Potency entry in experiment [14] is “inactive”.
As for `Cc1cc(C)c(N)cc1C`, the Potency entry in experiment [1], in experiment [2], in [3] and in experiment [4] was “inactive” in each case. Further, the Potency is 22.4 µM (active) in [6], 35.5 µM (active) in experiment [11], 0.708 µM (active) in experiment [8] and 35.5 µM (active) in [10].
